PNC assembly inh: perinucleolar compartment assembly inhibition; 140,000 tested, 3.1% active; activity change (PNC), negative = inhibition, % at 10 µM; AID 2417; PC3M PTB-GFP, PNC prevalence imaging, 16 h; hits give low values;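 active = readout at or below -70, meaning at least 70% loss of cells showing the perinucleolar compartment, a nuclear body marking cancer cells; inconclusive = readout between -30 and a set limit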
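Compounds are pinned in duplicate onto adhered PC3M cells stably expressing GFP-tagged PTB and incubated 16 h at 37 C. Cells are then fixed, nuclei stained with Hoechst, and PNC-positive cells counted.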
ALDH1A1 inh: ALDH1A1 (human) enzyme inhibition | AID 1030 | 220,000 tested, 7.3% active | Purified ALDH1A1, NADH fluorescence, propionaldehyde substrate | P00352 | Potency, µM (series often up to 75.3 µM), hits mostly inhibitors
HPGD block: blocks human HPGD enzyme activity; P15428; purified HPGD, NADH fluorescence kinetic, PGE2 substrate; Potency, µM, actives largely listed as inhibitors; 150,000 tested, 4.3% active; AID 894
Target sequence (P15428 whole entry, looked up): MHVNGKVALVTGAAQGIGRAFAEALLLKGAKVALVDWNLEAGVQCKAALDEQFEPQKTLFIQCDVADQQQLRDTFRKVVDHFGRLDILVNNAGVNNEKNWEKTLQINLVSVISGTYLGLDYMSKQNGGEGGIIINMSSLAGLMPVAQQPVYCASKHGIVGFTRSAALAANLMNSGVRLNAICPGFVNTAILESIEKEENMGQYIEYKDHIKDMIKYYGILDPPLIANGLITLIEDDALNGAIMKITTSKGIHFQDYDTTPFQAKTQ
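20 nM HPGD preincubated 15 min at room temperature with compound in 50 mM Tris-HCl pH 8, 0.01% Tween 20. Started with 1 mM NAD+ and 30 uM prostaglandin E2; NADH fluorescence (360/450 nm) read 5 times over 30-s intervals, last minus first.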
Large screens that a line does not name were inactive. Compounds with a hit are over-represented: about 11% of the library has one in this group of screens. Unless noted, calls come from the whole dose curve; as a rule, active = well fitted inhibition curve with a large enough effect (not every such curve was filed as active); inconclusive = small, poorly fitted or top-dose-only effect, or another doubt; inactive = no such curve, though single readings can be large or run the other way.

Cc1ccc(S(=O)(=O)N(CC(=O)N2CCN(c3ccccc3F)CC2)C2CCCCC2)cc1	ALDH1A1 inh inconclusive
O=C(NC(=S)NCc1ccc2c(c1)OCO2)c1ccccc1	ALDH1A1 inh inconclusive
CCC(=O)N1CCc2cc(S(=O)(=O)NCCC(=O)NC3CCCc4ccccc43)ccc21 (stereo unspecified)	none
Cc1ccc(NC(=O)c2cc3cccc([N+](=O)[O-])c3[nH]2)cc1	none (no result: PNC assembly inh, HPGD block)
CCOC(=O)/C=C1\NC(C)(C)Cc2cc(OC)c(O)cc21	PNC assembly inh inconclusive, ALDH1A1 inh 11µM, HPGD block 35µM
COc1ccc(-n2cnnc2SCC(=O)c2ccc(S(=O)(=O)N3CCOCC3)cc2)cc1	PNC assembly inh inconclusive, ALDH1A1 inh 1.4µM
COc1ccc(S(=O)(=O)n2nc(OC(=O)C3CCCCC3)cc2N)cc1	ALDH1A1 inh 2µM
CCCCNC(=O)CSc1nnc(-c2ccc(S(=O)(=O)N3CCCC3)cc2)n1C	PNC assembly inh -100
CCOc1ccc(C(=O)NCC(=O)Nc2ccc(N3CCOCC3)cc2)cc1OCC	none (no result: PNC assembly inh, HPGD block)
COc1ccc(/C=N\N=C2/SC(CC(=O)O)C(=O)N2c2ccc(O)cc2)cc1 (stereo unspecified)	none (no result: HPGD block)
CCCn1c(SCC(=O)NCc2ccccc2)n[nH]c1=O	none (no result: PNC assembly inh, HPGD block)
O=C(Nc1ccc(Cl)cc1)/C(=C/c1ccc([N+](=O)[O-])cc1)c1nc2ccccc2s1	none (no result: PNC assembly inh, HPGD block)
Cn1c(=O)c2c(nc(CN3CCOCC3)n2CCc2ccccc2)n(C)c1=O	ALDH1A1 inh 7.1µM
O=C(NC(=S)NCc1ccccc1)C1CCCCC1	ALDH1A1 inh inconclusive
CCCCCCCCCCC(=O)NNC(=O)c1c(O)c2ccccc2n(CC)c1=O	none (no result: PNC assembly inh, HPGD block)
CCOC(=O)Cn1nnnc1CN(Cc1cccs1)Cc1cc2cc(C)ccc2[nH]c1=O	PNC assembly inh inconclusive, ALDH1A1 inh 15.8µM
C[n+]1cccc2cccc([O-])c21	none (no result: PNC assembly inh, HPGD block)
CCN1CCc2c(sc(NC(=O)c3ccc(S(=O)(=O)N4CCOCC4)cc3)c2C(=O)OC)C1	none
O=C(c1cc2cc([N+](=O)[O-])ccc2oc1=O)N1CCN(C2CCCCC2)CC1	none (no result: PNC assembly inh, HPGD block)
CCC(=O)c1c(NC(CC)CO)cc(C)oc1=O (stereo unspecified)	none (no result: PNC assembly inh, HPGD block)
CCc1ccccc1NC(=O)CSc1nnc([C@@H](N)Cc2ccccc2)o1	ALDH1A1 inh inconclusive
O=C(c1cc2c(s1)CCCCC2)N1CCN(c2ncccn2)CC1	ALDH1A1 inh 14.1µM
CN(C(=S)Nc1ccc(Oc2ccccc2)cc1)c1ccc(O)cc1	PNC assembly inh inconclusive, ALDH1A1 inh 2.2µM, HPGD block inconclusive
OCCC1CN(Cc2cccn2-c2ncccn2)CCN1CCc1ccccc1 (stereo unspecified)	none (no result: PNC assembly inh, HPGD block)
COc1ccc(-c2nnc3sc(-c4ccco4)nn23)cc1OC	ALDH1A1 inh inconclusive, HPGD block inconclusive
S=c1[nH]nc(-c2cccnc2)n1-c1ccccc1	PNC assembly inh -87.8, ALDH1A1 inh 7.94µM
Cc1ccc(N2CC3=C(C2=O)C(c2ccccc2)NC(=O)N3C)cc1 (stereo unspecified)	none
C=CCn1c(C)c(C(C)=O)c(N2CCCC2)nc1=S	PNC assembly inh inconclusive
COc1ccc(C(C)=O)cc1CSc1nc2cc(C(=O)O)ccc2c(=O)n1Cc1ccccc1	PNC assembly inh inconclusive, ALDH1A1 inh 20µM, HPGD block inconclusive
O=C(Cn1cnc2sc(-c3ccccc3)cc2c1=O)NCc1ccccc1	none
Cc1ccc(S(=O)(=O)Nc2cc3c(C(=O)Nc4ccccc4)c(C)oc3c3ccccc23)cc1	ALDH1A1 inh inconclusive
O=C(/C=C/c1ccc(O)cc1)c1c(O)cc(O)cc1O	none (no result: PNC assembly inh)
COC(=O)c1cccc(Cn2c(Cl)c(/C=N/NC(=O)c3ccccc3Cl)sc2=O)c1	ALDH1A1 inh inconclusive
CC(SCC(=O)NC12CC3CC(CC(C3)C1)C2)C(=O)O (stereo unspecified)	none
CCOC(=O)c1cnc2ccc(OCC)cc2c1N1CCN(c2ccccc2)CC1	none
Cc1ccc(-c2onc3ccc(Cl)cc23)cc1	PNC assembly inh inconclusive
COC(=O)Nc1nn(-c2ccc(OC)cc2)c(=O)c(C#N)c1C	ALDH1A1 inh 25µM (no result: PNC assembly inh, HPGD block)
COc1ccc(Cl)cc1NC(=O)CN(C)C1CCCCC1	none
CC(=O)c1ccc(-c2cccc([C@H]3[C@@H]4C=CC[C@@H](C)[C@@H]4C(=O)N3Cc3ccccc3)c2)cc1	none (no result: PNC assembly inh)
NC1=NC(=O)/C(=C/c2ccccc2OS(=O)(=O)c2ccc3ccccc3c2)S1	none
CCCn1nnc(NC(=O)/C=C/c2ccc(C(C)C)cc2)n1	ALDH1A1 inh 14.1µM (no result: PNC assembly inh, HPGD block)
Cc1nc(N)nc(N)c1/C=C/C(C)(C)c1ccc(Cl)cc1	none (no result: PNC assembly inh, HPGD block)
COC(=O)NNC(=O)Cc1cccc2ccccc12	PNC assembly inh inconclusive
CC(C)c1ncc(S(=O)(=O)c2ccc(C(F)(F)F)cn2)c(N)n1	none (no result: PNC assembly inh, HPGD block)
C[C@@]12C=CC(=O)C=C1CCC1C3CC(O)[C@@](O)(C(=O)CO)[C@]3(C)CC(O)[C@]12F (stereo partly specified)	none (no result: PNC assembly inh)
COc1ccc(NS(=O)(=O)c2ccc(OC)c3ccccc23)cn1	ALDH1A1 inh 7.08µM
C=CC(=O)N=c1sc2ccccc2n1-c1ccccc1	ALDH1A1 inh 0.22µM (no result: PNC assembly inh, HPGD block)
CCOC(=O)[C@]1(C(NC(=O)OC)c2ccco2)CCCC1=O (stereo partly specified)	none (no result: PNC assembly inh, HPGD block)
COc1cc(/C=N/NC(=O)c2cccc(NC(=O)c3ccccc3Cl)c2)ccc1O	ALDH1A1 inh 13µM (no result: PNC assembly inh, HPGD block)
CCNc1ccc(S(=O)(=O)N(C)C)cc1NCC(=O)Nc1ccccc1Cl	ALDH1A1 inh 8.9µM (no result: PNC assembly inh, HPGD block)
COc1ccc(C(=O)Nc2n[nH]c(-c3ccncc3)n2)cc1	none
CC(C)(C)c1ccc(C(=O)NCC(=O)OCC(=O)Nc2ccc3c(c2)OCCO3)cc1	ALDH1A1 inh inconclusive
CC(C)Cn1c(N)c(C(=O)CCl)c(=O)n(C)c1=O	PNC assembly inh inconclusive, ALDH1A1 inh 8.9µM
O=C(CNC(=O)c1ccccc1)NC1(C(=O)NC2CCCCC2)CCCCC1	none (no result: PNC assembly inh, HPGD block)
CCCCS(=O)CC(COc1ccc(Cl)cc1)OC(=O)c1ccccc1 (stereo unspecified)	PNC assembly inh -119.5 (no result: HPGD block)
Cc1cc(C)n(CC(=O)N2c3ccccc3Sc3ccc(C(F)(F)F)cc32)n1	PNC assembly inh -113
COc1cc(/C=N/NC(=O)CN2CCCCC2)ccc1OCc1ccc(Br)cc1	none
CCOC(=O)CC(CC(C)=O)C(=O)OCC (stereo unspecified)	none (no result: PNC assembly inh)
C=CC[C@@H]1C=C[C@H](O/N=C\[C@@H](C)[C@H](OCc2ccccc2)C(C)C)[C@H](CO)O1	none (no result: PNC assembly inh, HPGD block)
CC1(C)CCC(NC(=O)[C@@H](N)CCC(=O)O)CC1	none (no result: PNC assembly inh)
COc1ccc(C(=O)[C@]2(C)C=C(c3ccc(OC)cc3)[C@H](C)C2)cc1	none (no result: PNC assembly inh)
CCCn1c(O)c(N=Nc2ccc3ccccc3n2)c2ccccc21	PNC assembly inh -115.0
COc1ccc(Nc2oc(-c3ccco3)nc2S(=O)(=O)c2ccc(F)cc2)cc1	ALDH1A1 inh inconclusive, HPGD block inconclusive
